Assay outcomes (PubChem)
TcdB GH inh: TcdB glycohydrolase inhibition. inhibition, % at 9.99 µM. TcdB glycohydrolase enzymatic assay, plate reader. AID 652162. 350,000 compounds, 0.24% hits. P18177; in the data active = inhibition above about 10%
MazEF act: activators of E. coli MazEF toxin-antitoxin RNase; FAM/BHQ RNA-DNA oligo cleavage fluorescence, 5 h; activation, % at 20 µM; 350,000 compounds, 0.32% hits; AID 504720; in the data active = activation above about 50%
VHR inh abs: DUSP3 (human) phosphatase inhibition; P51452; recombinant VHR phosphatase, pNPP absorbance; inhibition, % at 13.3 µM; 290,000 compounds, 0.52% hits; in the data active = inhibition above about 50%
Yp Topo-I inh: inhibitors of Yersinia pestis topoisomerase I; Y. pestis Topo-I cleavage product accumulation, plate reader; activity, % at 10 µM; 360,000 compounds, 0.064% hits; in the data active = activity above about 50%, passing the limit was not always enough
FadD28 binding: inhibitors of Mycobacterium tuberculosis FadD28 bisubstrate binding | FadD28 bisubstrate probe binding, fluorescence polarization | inhibition, % at 12.5 µM | AID 588549 | 360,000 compounds, 0.22% hits; in the data active = inhibition above about 8.5%, passing the limit was not always enough
Mtb BioA inh: blocks M. tuberculosis BioA enzyme activity; purified M. tuberculosis BioA enzyme, plate reader; inhibition, % at 9.99 µM; 360,000 compounds, 0.096% hits; AID 602481; in the data active = inhibition above about 40%
* = called active by the depositor; ? = inconclusive; . = not tested or not shown; + = active, no number. Only some compounds are listed: those with a hit (about 1% of all), similar ones and a draw of the others.

SMILES	TcdB GH inh	MazEF act	VHR inh abs	Yp Topo-I inh	FadD28 binding	Mtb BioA inh
CC1=C(C(=O)N2CCOCC2)C(c2ccc(OC(F)F)cc2)NC(=S)N1c1ccccc1 (stereo not given)	0	10	53*	12	-4	.
C[C@@H]1CCCCO[C@@H](CN(C)Cc2ccncc2)[C@H](C)CN([C@@H](C)CO)C(=O)c2cc(NC(=O)CCC(F)(F)F)ccc2O1	1	.	.	.	.	1
COc1ccc(-c2csc(Nc3ccc(S(=O)(=O)Nc4cc(C)on4)cc3)n2)cc1	-1	-8	19	1	10*	.
O=C(Nc1ccccc1N1CCCCC1)c1cccc(OC(F)F)c1	0	3	7	57*	-1	-1
Cc1nc2ccccc2n1/N=C/c1ccc([N+](=O)[O-])s1	0	49	-7	1	2	.
C[C@@H]1CN([C@H](C)CO)S(=O)(=O)c2ccc(C#CC3CC3)cc2O[C@H]1CN(C)C(=O)c1ccccn1	1	.	.	.	.	1
Cc1cccc(NC(=O)c2ccc(NCC3CCCO3)c([N+](=O)[O-])c2)n1 (stereo not given)	1	7	18	-8	-3	.
C/C(=N/N=C(\C)c1ccccc1O)c1ccccc1O	4	-30	24	4	-2	.
CCC(=NCCC(c1ccccc1)c1ccccc1)c1c(O)[nH]c(=O)[nH]c1=O	.	-11	0	66*	-2	-1
Cc1ccc(OCc2n[nH]c(=S)n2-c2ccc(Br)cc2)cc1	4	-19	58*	-2	?	4
O=C(NC1Cc2ccccc2C1)[C@H]1[C@H](CO)[C@H]2Cn3c(ccc(-c4ccccc4)c3=O)[C@@H]1N2	-1	.	.	.	.	-1
COc1ccc(C(=O)C=CNNC(=O)c2ccc(Cl)cc2)cc1	0	1	58*	1	-3	-2
Cc1c(C(=O)N2CCN(C(=O)c3ccco3)CC2)oc2c(Cl)cccc12	2	9	.	35	-4	2
O=[N+]([O-])c1ccc(-c2ccc(/C=N/c3c(-c4ccco4)nc4ccccn34)o2)c(Cl)c1	.	.	-7	.	.	.
CCN1CCN(Cc2ccc(NC(=O)c3cc(NC(=O)c4cc(-c5ccc(OC)cc5)n[nH]4)cc(OC)c3)cc2C(F)(F)F)CC1	2	-83	19	-7	67*	0
COc1ccc(OC)c(/C=C2\N=C(c3ccccc3)OC2=O)c1	0	+	-12	8	-3	-5
COc1ccc(C[C@H]2CCc3cnnn3COC[C@@H](Cc3ccccc3)NC2=O)cc1	0	.	.	.	.	.
C[C@@H]1CCCCO[C@H](CN(C)C(=O)NC2CCCCC2)[C@H](C)CN([C@H](C)CO)C(=O)c2cc(NC(=O)Nc3ccc(C(F)(F)F)cc3)ccc2O1	0	.	.	.	.	0
CN1C/C(=C\c2ccc(N3CCOCC3)cc2)C(=O)/C(=C/c2ccc(N3CCOCC3)cc2)C1	.	57*	-5	3	-1	-1
Nc1cc(N)cc(C(=O)OCC(=O)Nc2cc(S(=O)(=O)N3CCCCC3)ccc2Cl)c1	11*	6	28	-11	-5	-1
COC(=O)C1=C(C)N(C)C(C)=C(C(=O)OC)C1c1ccccn1	.	94*	25	2	0	0
COc1ccc(-c2cc(C(F)(F)F)c3c(N)c(C(=O)NCCSC)sc3n2)cc1	1	618*	54*	20	0	-9
C[C@@H]1CCCCO[C@H](CN(C)Cc2ccc(Cl)c(Cl)c2)[C@H](C)CN([C@@H](C)CO)C(=O)c2cc(NS(C)(=O)=O)ccc2O1	1	.	.	.	.	1
CC1(C)CC(=O)C(C=Nc2ccc(O)cc2)=C(O)C1	32*	1	32	0	-3	-2
O=C(C[C@H]1CC[C@H](NS(=O)(=O)c2ccccc2)[C@@H](CO)O1)NCc1ccncn1	1	.	.	.	.	-4
SMILES	TcdB GH inh	MazEF act	VHR inh abs	Yp Topo-I inh	FadD28 binding	Mtb BioA inh
N#C/C(=N\Nc1ccc(S(=O)(=O)N2CCc3ccccc32)cc1)C(N)=S	1	-5	24	0	46*	4
CCCCCCCCCCCCCCCC[N+](C)(C)CC	2	-11	.	-16	19*	23
COc1ccc(N=C/C=C2/C=C(c3ccccc3)OC(C)(C)O2)cc1	0	2	4	-7	4	3
CCOc1ccccc1/C=N/Nc1nc(C)cc(=O)[nH]1	.	0	-1	0	1	6
COC(=O)Cn1cc(C=C2C(=O)N(C)C(=O)N(C)C2=O)c2ccccc21	0	195*	15	.	.	.
C[n+]1c(-c2ccccc2)c2cc(N)ccc2c2ccc(N)cc21	2	-64	29	-16	13*	34
Cc1cccc2cc3c(N)c(C(=O)Nc4ccc(N5CCOCC5)cc4)sc3nc12	.	-28	24	-5	-3	-1
C(=N\n1c2ccccc2c2ccccc21)/c1ccccc1	1	-14	8	0	-1	.
CCC(=O)N1[C@H](CO)[C@@H](c2ccccc2)C12CN(Cc1cc(F)ccc1F)C2	0	.	.	.	.	.
